Source: PubChem BioAssay (NCATS)
Records with an inconclusive call do not appear. Active and inactive are the calls of the source. The call rests on the fitted dose curve; in most records, active means well fitted curve in the direction sought with a large enough effect; inconclusive means small, poorly fitted or top-dose-only effect, or another doubt; inactive means no such curve, though single readings can be large; an effect the other way counts as inactive or inconclusive.

Columns and labels:
[1] = molecular target: ATP-dependent 6-phosphofructokinase (Trypanosoma brucei brucei) (UniProt O15648); assay: qHTS Assay to Find Inhibitors of T. brucei phosphofructokinase: hit validation (AID 492961);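 further: luminescence reports ADP formed as PFK phosphorylates fructose-6-phosphate with ATP; on the % scale 0 is the no-effect control and ±100 the full control effect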
Sequence of ATP-dependent 6-phosphofructokinase (Trypanosoma brucei brucei) (O15648 whole entry, looked up): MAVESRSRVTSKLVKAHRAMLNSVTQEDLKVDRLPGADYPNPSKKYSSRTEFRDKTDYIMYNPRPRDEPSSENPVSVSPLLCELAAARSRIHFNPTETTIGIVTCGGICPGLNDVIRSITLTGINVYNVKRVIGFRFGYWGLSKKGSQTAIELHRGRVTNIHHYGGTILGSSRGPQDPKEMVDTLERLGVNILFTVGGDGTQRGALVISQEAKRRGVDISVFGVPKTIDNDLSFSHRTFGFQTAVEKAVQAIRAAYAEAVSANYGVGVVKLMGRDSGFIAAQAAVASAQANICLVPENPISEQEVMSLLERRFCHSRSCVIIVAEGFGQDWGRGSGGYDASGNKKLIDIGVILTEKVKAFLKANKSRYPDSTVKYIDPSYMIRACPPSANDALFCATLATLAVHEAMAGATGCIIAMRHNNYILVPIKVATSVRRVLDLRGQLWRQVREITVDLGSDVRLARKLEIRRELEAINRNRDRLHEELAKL
How it was run: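 Reaction: 0.1 M triethanolamine pH 8.0, 5 mM MgCl2, F6P 0.5 mM, ATP 0.1 mM, PFK 1.25 nM, 45 min RT. Read-out: ADP-Glo luminescence. Analysis: concentration-response fits, classed by r2 and efficacy.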

[2] = qHTS profiling for inhibitors of Plasmodium falciparum proliferation (AID 504749);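 further: 0% = DMSO vehicle and full inhibition = artemisinin control; nearly all actives have a fitted effect of over 60% in size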; details: P. falciparum in erythrocytes, SYBR Green DNA, 72 h
How it was run: (§1)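 Quantitative HTS: compounds pinned into medium, infected erythrocytes added (0.3% parasitemia, 2.5% hematocrit), 72 h culture at 37 C under 5% CO2. Saponin/Triton lysis with SYBR Green I, overnight RT, then fluorescence read.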

AA1029 = assay: as above; details: P. falciparum in erythrocytes, SYBR Green DNA, 72 h; series mostly up to 28.7 µM
How it was run: as §1

AS120 = assay: as above; details: P. falciparum in erythrocytes, SYBR Green DNA, 72 h; series mostly up to 28.7 µM
How it was run: as §1

ATS189 = assay: as above; details: P. falciparum in erythrocytes, SYBR Green DNA, 72 h; series mostly up to 28.7 µM
How it was run: as §1

CP185 = assay: as above; details: P. falciparum in erythrocytes, SYBR Green DNA, 72 h; series mostly up to 28.7 µM
How it was run: as §1

CP211 = assay: as above; details: P. falciparum in erythrocytes, SYBR Green DNA, 72 h; series mostly up to 28.7 µM
How it was run: as §1

CP217 = assay: as above; details: P. falciparum in erythrocytes, SYBR Green DNA, 72 h; series mostly up to 28.7 µM
How it was run: as §1

CP238 = assay: as above; details: P. falciparum in erythrocytes, SYBR Green DNA, 72 h; series mostly up to 28.7 µM
How it was run: as §1

CP252 = assay: as above; details: P. falciparum in erythrocytes, SYBR Green DNA, 72 h; series mostly up to 28.7 µM
How it was run: as §1

CP262 = assay: as above; details: P. falciparum in erythrocytes, SYBR Green DNA, 72 h; series mostly up to 28.7 µM
How it was run: as §1

CP265 = assay: as above; details: P. falciparum in erythrocytes, SYBR Green DNA, 72 h; series mostly up to 28.7 µM
How it was run: as §1

CP269 = assay: as above; details: P. falciparum in erythrocytes, SYBR Green DNA, 72 h; series mostly up to 28.7 µM
How it was run: as §1

CP286 = assay: as above; details: P. falciparum in erythrocytes, SYBR Green DNA, 72 h; series mostly up to 28.7 µM
How it was run: as §1

CP329 = assay: as above; details: P. falciparum in erythrocytes, SYBR Green DNA, 72 h; series mostly up to 28.7 µM
How it was run: as §1

DFO2036 = assay: as above; details: P. falciparum in erythrocytes, SYBR Green DNA, 72 h; series mostly up to 28.7 µM
How it was run: as §1

ECU = assay: as above; details: P. falciparum in erythrocytes, SYBR Green DNA, 72 h; series mostly up to 28.7 µM
How it was run: as §1

FAB9 = assay: as above; details: P. falciparum in erythrocytes, SYBR Green DNA, 72 h; series mostly up to 28.7 µM
How it was run: as §1

N140 = assay: as above; details: P. falciparum in erythrocytes, SYBR Green DNA, 72 h; series mostly up to 28.7 µM
How it was run: as §1

TAB109 = assay: as above; details: P. falciparum in erythrocytes, SYBR Green DNA, 72 h; series mostly up to 28.7 µM
How it was run: as §1

[3] = at 28.7 µM (top of the series), parasite line A
[4] = at 28.7 µM (top of the series), parasite line B

COC(c1ccccc1)(c1ccccc1)C(Oc1nc(C)cc(C)n1)C(=O)O (stereo unspecified)
inactive: Potency [1] | activity, negative = inhibition [2, 3] 2.94% | activity, negative = inhibition [2, 4] 8.39% | Potency (AA1029) | Potency (AS120) | Potency (ATS189) | Potency (CP185) | Potency (CP211) | Potency (CP217) | Potency (CP238) | Potency (CP252) | Potency (CP262) | Potency (CP265) | Potency (CP269) | Potency (CP286) | Potency (CP329) | Potency (DFO2036) | Potency (ECU) | Potency (FAB9) | Potency (N140) | Potency (TAB109)

CC1(C)SC2C(NC(=O)C(C(=O)O)c3ccccc3)C(=O)N2C1C(=O)O (stereo unspecified)
inactive: Potency [1] | activity, negative = inhibition [2, 3] 5.75% | activity, negative = inhibition [2, 4] 2.54% | Potency (AA1029) | Potency (AS120) | Potency (ATS189) | Potency (CP185) | Potency (CP211) | Potency (CP217) | Potency (CP238) | Potency (CP252) | Potency (CP262) | Potency (CP265) | Potency (CP269) | Potency (CP286) | Potency (CP329) | Potency (DFO2036) | Potency (ECU) | Potency (FAB9) | Potency (N140) | Potency (TAB109)

CO/N=C(/C(=O)N[C@@H]1C(=O)N2C(C(=O)O)=C(C[n+]3ccc(N)n3CCO)CS[C@H]12)c1csc(N)n1
inactive: Potency [1] | activity, negative = inhibition [2, 3] 0.303% | activity, negative = inhibition [2, 4] 9.51% | Potency (AA1029) | Potency (AS120) | Potency (ATS189) | Potency (CP185) | Potency (CP211) | Potency (CP217) | Potency (CP238) | Potency (CP252) | Potency (CP262) | Potency (CP265) | Potency (CP269) | Potency (CP286) | Potency (CP329) | Potency (DFO2036) | Potency (ECU) | Potency (FAB9) | Potency (N140) | Potency (TAB109)

Cc1cnc(C(=O)O)cn1
inactive: Potency [1] | activity, negative = inhibition [2, 3] 9.61% | activity, negative = inhibition [2, 4] 7.1% | Potency (AA1029) | Potency (AS120) | Potency (ATS189) | Potency (CP185) | Potency (CP211) | Potency (CP217) | Potency (CP238) | Potency (CP252) | Potency (CP262) | Potency (CP265) | Potency (CP269) | Potency (CP286) | Potency (CP329) | Potency (DFO2036) | Potency (ECU) | Potency (FAB9) | Potency (N140) | Potency (TAB109)

CC(O)C1CCC2C3CCC4CC(O)CCC4(C)C3CCC12C (stereo unspecified)
inactive: Potency [1] | activity, negative = inhibition [2, 3] 11.7% | activity, negative = inhibition [2, 4] 5.42% | Potency (AA1029) | Potency (AS120) | Potency (ATS189) | Potency (CP185) | Potency (CP211) | Potency (CP217) | Potency (CP238) | Potency (CP252) | Potency (CP262) | Potency (CP265) | Potency (CP269) | Potency (CP286) | Potency (CP329) | Potency (DFO2036) | Potency (ECU) | Potency (FAB9) | Potency (N140) | Potency (TAB109)

CNC1C(O)C(OC2C(N)CC(N)C(OC3OC(CN)=CCC3N)C2O)OCC1(C)O (stereo unspecified)
inactive: Potency [1] | activity, negative = inhibition [2, 3] 16.7% | activity, negative = inhibition [2, 4] -10.7% | Potency (AA1029) | Potency (AS120) | Potency (ATS189) | Potency (CP185) | Potency (CP211) | Potency (CP217) | Potency (CP238) | Potency (CP252) | Potency (CP262) | Potency (CP265) | Potency (CP269) | Potency (CP286) | Potency (CP329) | Potency (DFO2036) | Potency (ECU) | Potency (FAB9) | Potency (N140) | Potency (TAB109)

CCCCCCCCCCCCCCCC(=O)OCC(COP(=O)(O)OCC[N+](C)(C)C)OC(=O)CCCCCCCCCCCCCCC (stereo unspecified)
inactive: Potency [1] | activity, negative = inhibition [2, 3] -4.13% | activity, negative = inhibition [2, 4] 3.84% | Potency (AA1029) | Potency (AS120) | Potency (ATS189) | Potency (CP185) | Potency (CP211) | Potency (CP217) | Potency (CP238) | Potency (CP252) | Potency (CP262) | Potency (CP265) | Potency (CP269) | Potency (CP286) | Potency (CP329) | Potency (DFO2036) | Potency (ECU) | Potency (FAB9) | Potency (N140) | Potency (TAB109)

CNC(=O)C(N)CSC(C)C1=C(C)c2cc3[n-]c(cc4nc(cc5[n-]c(cc1n2)c(C)c5CCC(=O)O)C(CCC(=O)O)=C4C)c(C)c3C(C)SCC(N)C(=O)NC.[Fe+2] (stereo unspecified)
inactive: Potency [1] | activity, negative = inhibition [2, 3] 8.98% | activity, negative = inhibition [2, 4] -1.36% | Potency (AA1029) | Potency (AS120) | Potency (ATS189) | Potency (CP185) | Potency (CP211) | Potency (CP217) | Potency (CP238) | Potency (CP252) | Potency (CP262) | Potency (CP265) | Potency (CP269) | Potency (CP286) | Potency (CP329) | Potency (DFO2036) | Potency (ECU) | Potency (FAB9) | Potency (N140) | Potency (TAB109)

CC(=O)N[C@H]1[C@H](O[C@@H]2c3ccc(c(Cl)c3)Oc3cc4cc(c3O[C@@H]3O[C@H](CO)[C@@H](O)[C@H](O)C3C)Oc3ccc(cc3Cl)C[C@H]3NC(=O)[C@@H](N)c5ccc(O)c(c5)Oc5cc(O)cc(c5)[C@H](NC3=O)C(=O)N[C@H]4C(=O)N[C@H]3C(=O)N[C@@H]2C(=O)N[C@@H](C(=O)O)c2cc(O)cc(O[C@H]4O[C@H](CO)[C@@H](O)C(O)[C@@H]4O)c2-c2cc3ccc2O)O[C@H](CO)[C@@H](O)[C@@H]1O (stereo partly specified)
inactive: activity, negative = inhibition ([2]; at 12.8 µM (top of the series), parasite line A) -7.42% | activity, negative = inhibition ([2]; at 12.8 µM (top of the series), parasite line B) 7.54%

NC(CSSCC(N)C(=O)O)C(=O)O (stereo unspecified)
inactive: Potency [1] | activity, negative = inhibition [2, 3] 5.04% | activity, negative = inhibition [2, 4] 19% | Potency (AA1029) | Potency (AS120) | Potency (ATS189) | Potency (CP185) | Potency (CP211) | Potency (CP217) | Potency (CP238) | Potency (CP252) | Potency (CP262) | Potency (CP265) | Potency (CP269) | Potency (CP286) | Potency (CP329) | Potency (DFO2036) | Potency (ECU) | Potency (FAB9) | Potency (N140) | Potency (TAB109)
